# Shown are actives, neighbours in structure and some others; about 19% of the full set was active somewhere.
# HT1080-NT tox – qHTS for induction of synthetic lethality in tumor cells producing 2HG: qHTS for the HT-1080-NT fibrosarcoma cell line. HT-1080-NT fibrosarcoma viability, CellTiter-Glo ATP luminescence, 48 h. Potency, µM (series often up to 46.1 µM), without a hit: top-dose activity, negative = less viability, usual class: cytotoxic. 1.6% of 360,000 active. AID 686970, 2013;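 also: NT is the 2HG producing partner of a matched IDH1 knockdown line; 0% = DMSO-treated cells and -100% = media-only wells without cells; nearly all actives have a fitted effect of over 55% in size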
#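 Luminescent CellTiter-Glo readout after 48 hours of compound exposure at 37 degrees C defined viability of HT-1080-NT cells. Activity was normalized to DMSO wells and cell-free media wells; concentration-response curves were fitted and assigned curve classes.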
# TDP1 cell CPT – qHTS for Inhibitors of human tyrosyl-DNA phosphodiesterase 1 (TDP1): qHTS in cells in presence of CPT; AID 686979, 2013; chicken DT40 Tdp1-/-;hTDP1 cells + 20 nM CPT, ATP luminescence, 48 h; Potency, µM (series often up to 46.2 µM), for inactives: at the top dose activity change, negative = growth inhibition, hits mostly inhibitors; 12% of 420,000 active; also: nearly all actives have a fitted effect of over 55% in size
#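 Cell growth measured by CellTiter-Glo luminescence after a minimum 48 h, 37 C compound exposure with 20 nM CPT in Tdp1-knockout DT40 cells stably expressing hTDP1, seeded 400/well; qHTS titration format.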
# HT1080 IDH1KD tx – qHTS for induction of synthetic lethality in tumor cells producing 2HG: qHTS for the HT-1080-IDH1KD cell line | HT-1080 IDH1 knockdown viability, ATP luminescence, 48 h | Potency, µM (top dose mostly 46.1 µM), for the others: at the top dose activity, negative = toxicity, usual class: cytotoxic | 2% of 360,000 active;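 also: 0% = DMSO wells and -100% = cell-free medium wells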
#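 Assay cells: HT-1080 with IDH1 knockdown, 750 per well, RPMI/5% FBS. Exposure: 48 h at 37 °C following 2 h pre-incubation. Read: CellTiter-Glo luminescence; fitted concentration-response, curve class assigned.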
# DT40 TDP1 no CPT – qHTS for Inhibitors of human tyrosyl-DNA phosphodiesterase 1 (TDP1): qHTS in cells in absence of CPT | AID 686978, 2013 | 15% of 420,000 active | Potency, µM (titrated, usually from 46.2 µM), for the others: at the top dose activity change, negative = growth inhibition, most hits filed as inhibitors | DT40 Tdp1-/- hTDP1 cells, no CPT, ATP luminescence, 48 h; also: nearly all actives have a fitted effect of over 55% in size
#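 Seeded 400 DT40-hTDP1 cells/well (vehicle DMSO, no 20 nM CPT); pinned compounds; ≥48 hr at 37 °C; CellTiter-Glo luminescence as viability measure.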
# KB-3-1 tox – qHTS assay for MDR1-selective chemotherapeutics: Primary screen using the parental adenocarcinoma cell KB-3-1. KB-3-1 viability, CellTiter-Glo ATP luminescence, 72 h. Potency, µM (top dose mostly 46.1 µM), actives largely listed as cytotoxic. 1.4% of 400,000 active; also: nearly all actives have a fitted effect of over 60% in size
#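 Viability of parental KB-3-1 cells, measured by CellTiter-Glo luminescence, followed a 72 h incubation at 37 °C with pinned compounds in phenol-red-free DMEM containing 10% FBS.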
# KB-V1 MDR tox – qHTS assay for MDR1-selective chemotherapeutics: Primary screen using the drug-selected MDR subline cells KB-V1; KB-V1 MDR cells viability, CellTiter-Glo, 72 h; Potency, µM (titrated, usually from 46.1 µM), hits mostly cytotoxic; 3.4% of 400,000 active; AID 1347076, 2019; also: nearly all actives have a fitted effect of over 60% in size
#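 Readout: CellTiter-Glo luminescence, 10 min after addition. Cells: KB-V1 MDR subline, 72 h at 37 degrees C with compound. Analysis: corrected, normalized data fitted to concentration-effect curves.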
# Active calls of the source: *; i = inactive; ? = inconclusive; / = not tested or not shown; [ ] = dose if it differs, or a comment. Calls follow the shape of the dose curve; as a rule, active = well fitted curve in the direction sought with a large enough effect; inconclusive = small, poorly fitted or top-dose-only effect, or another doubt; inactive = no such curve, though single readings can be large; an effect the other way counts as inactive or inconclusive. Unless noted, % is scaled to controls: 0 for no effect and ±100 for the full control effect; potency is read from the fitted curve at half-maximal effect.
SMILES,HT1080-NT tox,TDP1 cell CPT,HT1080 IDH1KD tx,DT40 TDP1 no CPT,KB-3-1 tox,KB-V1 MDR tox
COc1cc(NC(=O)CN2CCN(c3ccc(F)cc3)CC2)cc(OC)c1,/,-22%,/,?,i,i
CCS(=O)(=O)N1CCCC(c2nc(-c3cccc(OC)c3)no2)C1 (stereo not drawn),4%,-29%,2%,-21%,i,i
CCc1ccccc1Nc1cc(C(=O)NC(C)c2ccccc2)c2ccccc2n1 (stereo not drawn),/,29µM*,/,?,i,i
CN(C)c1ccc(CNC(=O)CCc2ccc(S(=O)(=O)N3CCCCCC3)cc2)cc1,-15%,?,-6%,15µM*,i,i
CCn1cc2nc(SCc3cccc(C(F)(F)F)c3)n(Cc3ccc(Cl)cc3)c(=O)c2n1,/,15µM*,/,8.2µM*,?,?
CCCC(=O)OCCNc1cc(SCCC(=O)OC)c2nonc2c1[N+](=O)[O-],?,16µM*,?,?,i,i
CCCn1c(CC)nc([N+](=O)[O-])c1Sc1ncn[nH]1,-13%,?,-10%,?,i,i
CNCc1c(OCc2ccccc2)ccc2ccccc12,-16%,?,?,?,i,i
Cc1nc2c(sc(=S)n2Cc2ccco2)c(=O)n1CC(=O)Nc1ccccc1Cl,-9%,?,-3%,-23%,i,i
Cc1ccccc1-c1nnc(-c2ccc(Cl)cc2)o1,2%,-21%,17%,-24%,i,i
Cc1ccc(C(NC(=O)N2CCOCC2)C(Cl)Cl)cc1F (stereo not drawn),7%,?,4%,6%,i,i
CC(C)(C)NC(=O)C(c1ccnc2ccccc12)n1c(=O)c(-c2cc3ccccc3[nH]2)nc2ccccc21 (stereo not drawn),21µM*,?,23µM*,18µM*,?,?
Cc1ccc(OCC(=O)Nc2ccncc2)cc1C,-1%,?,-13%,?,i,i
CCC(Cc1ccccc1)NC(=O)c1oc(=O)c2ccccc2c1-c1ccccc1 (stereo not drawn),/,?,/,?,i,i
Cc1cc(C(=O)N/N=C/c2cc(Br)ccc2OC(=O)c2ccccc2Cl)n[nH]1,?,5.8µM*,21µM*,4.6µM*,?,?
NC(=O)CC(NC(=O)c1ccc(Br)cc1)c1ccc(N2CCCCCCC2)c([N+](=O)[O-])c1 (stereo not drawn),?,21µM*,-21%,10µM*,i,i
O=C(NC1CC1)c1sc2cc([N+](=O)[O-])ccc2c1Cl,20%,-6%,11%,?,i,i
Cc1nn(CC(=O)Nc2ccc3c(c2)nc2n3CCN(C3CCCCC3)C2)c(=O)c2ccccc12,-23%,?,-11%,?,i,?
CCOC(=O)CN(C(=O)CN1CCC(n2nnc3cc(C)ccc32)CC1)c1ccccc1,-14%,?,-16%,?,i,i
COc1ccc(N(CC(=O)NCc2cccc(OC)c2)S(=O)(=O)c2c(C)noc2C)cc1,5%,-21%,2%,-21%,i,13µM*
CCN(CC)C(=O)c1cc(-c2ccc(Cl)cc2)on1,/,-19%,/,-7%,i,i
CCCCNC(=O)[C@@H]1Cc2ccccc2N1C(=O)[C@H](N)CC,/,-11%,/,?,/,/
Fc1cccc(Cl)c1C1Nc2cccc3cccc(c23)N1,-1%,23µM*,-3%,21µM*,i,?
CN(CCc1ccccc1)C(=O)c1cccc(NC(=O)Cc2cccc(NC(=O)C3CCN(C(=O)C4CCCCC4)CC3)c2)c1,1%,?,1%,?,i,?
COc1cc2c(cc1OC)C(CC(=O)O)N(C(=O)CC1CCCC1)CC2 (stereo not drawn),20%,10%,14%,-10%,i,i
SMILES,HT1080-NT tox,TDP1 cell CPT,HT1080 IDH1KD tx,DT40 TDP1 no CPT,KB-3-1 tox,KB-V1 MDR tox
Cc1cc(C)c2cc(C#N)c(NCCCNC(=O)c3cccnc3)nc2c1,6%,?,3%,?,i,i
CCCCCCN1C2=NCCN2c2ccccc21,-8%,?,-8%,?,i,?
COc1cc(C2c3cc4c(cc3OC(NNC(N)=S)C2C)OCO4)cc(OC)c1OC (stereo not drawn),1.8µM*,1.3µM*,?,0.92µM*,1µM*,?
CC(C)N1CCC1(C)C(=O)Nc1nccc2cccnc12 (stereo not drawn),7%,4.1µM*,2%,5.2µM*,i,i
C=CCNC(=O)/C(C#N)=C/c1ccccc1OCc1ccc(C(=O)OC)cc1,?,2.9µM*,?,7.3µM*,i,?
COc1ccccc1NC(=O)CCc1nc(-c2ccccc2F)no1,-1%,?,0%,-23%,i,?
Cc1ccc2nc(/C(C#N)=C\c3ccc(Oc4ccc(C(F)(F)F)cc4[N+](=O)[O-])cc3)[nH]c2c1,?,?,?,10µM*,?,?
CCOc1ccc(C(=O)NCC(=O)Nc2ccc(N3CCOCC3)cc2)cc1OCC,-28%,-28%,0%,-3%,i,i
O=c1cc(N2CCN(c3ccccc3Cl)CC2)[nH]c(=O)n1Cc1ccc(F)cc1,?,4.6µM*,2.6µM*,1.5µM*,4.6µM*,21µM*
CCOC(=O)c1cccc(NS(=O)(=O)c2cc(-c3cnc(C4CC4)o3)ccc2C)c1,/,2.6µM*,/,2.1µM*,i,i
CCCS(=O)(=O)NC(=O)C1(C)CCCN(C(=O)C2(c3ccc(Cl)cc3)CCCC2)C1 (stereo not drawn),3%,1%,12%,0%,i,i
COc1ccc(NC(=O)CC2C(=O)N(c3ccc(OC)cc3)C(=O)N2CCC2=CCCCC2)cc1 (stereo not drawn),/,?,/,?,i,i
CCOc1ccc(CCN2C(=S)N([C@@H](CC(C)C)CN3CCC[C@@H]3CN3C(=S)NC[C@@H]3CC(C)C)C[C@@H]2Cc2ccc(O)cc2)cc1,23µM*,9.2µM*,16µM*,12µM*,?,i
CCOc1ccccc1N1CCN(C(=O)CCCN2C(=O)c3cccc4cccc(c34)C2=O)CC1,12%,21µM*,22%,21µM*,i,?
CCc1cc(-c2n[nH]c(=S)n2CC)cs1,1%,7%,2%,3%,?,?

# From PubChem BioAssay
